# C diff HTS – blocks growth of Clostridium difficile; Clostridium difficile clinical isolate growth, OD600, 24 h; hits give low values; growth activity, negative = inhibition, % at 16 µg/mL (by protocol); hit rate 0.25% among 86,000; AID 1259249;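 active means mean growth activity at or below -80% and every replicate also at or below -80%; inconclusive means mean at or below -80% but some replicate above -80%; inactive means mean growth activity above -80%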;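 further: 0% = DMSO wells and -100% = levofloxacin 16 µg/mL wells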
# Pf Dd2 inh – P. falciparum Dd2 growth inhibition. SYBR Green, 72 h; hits give low values. activity change, % at 10 µM. hit rate 2.3% among 94,000; in the data active means activity change below about -80%; inconclusive means no clear call, values can overlap the other calls
# * hit, by the source's call; ? = inconclusive; · = no result shown; ! = not confirmed by another sample. Only some compounds are listed: those with a hit (about 2.4% of all), similar ones and a draw of the others.
SMILES,C diff HTS,Pf Dd2 inh
C[C@@H]1CN([C@@H](C)CO)C(=O)c2cc(C#Cc3cccc(F)c3)cnc2O[C@@H]1CN(C)C(=O)C1CCCCC1,·,-86*
CCCNC(=O)C[C@H]1CC[C@@H]2[C@H](COC[C@H](O)CN2C(=O)Nc2ccc(Cl)c(Cl)c2)O1,-101*!,11
COCC(=O)N1CC2(CN(Cc3cccnc3)C2)c2c(n(C)c3cc(OC)ccc23)[C@H]1CO,-4,19
C[C@H]1CCCCO[C@@H](CN(C)C(=O)NC2CCCCC2)[C@@H](C)CN([C@@H](C)CO)C(=O)c2cc(NC(=O)c3ccncc3)ccc2O1,-3,-48
COc1ccc(S(=O)(=O)N(C)C[C@H]2Oc3cc(C#CC4CCCCC4)ccc3S(=O)(=O)N([C@H](C)CO)C[C@H]2C)cc1,·,-66
C[C@@H]1CN([C@@H](C)CO)C(=O)c2cc(NC(=O)CCC(F)(F)F)ccc2O[C@@H](C)CCCCO[C@@H]1CN(C)C(=O)Nc1cccc2ccccc12,10,-89*
CCC(=O)N(C)C[C@@H]1Oc2cc(-c3ccccc3)ccc2S(=O)(=O)N([C@H](C)CO)C[C@H]1C,1,-32
Fc1cccc(-c2ccc(C3[C@@H]4CN(Cc5cccnc5)C[C@H]3N4)cc2)c1 (some centres not stated),-6,-90*!
CO[C@H]1CN(C)C(=O)c2ccc(NC(=O)c3ccccc3F)cc2OC[C@H](C)N(CC2CC2)C[C@@H]1C,6,-13
N#C[C@@H]1[C@@H](c2ccc(-c3cccc(F)c3)cc2)[C@@H](CO)N1C(=O)NC1CCCC1,-1,-20
COc1ccc(S(=O)(=O)Nc2ccc3c(c2)CC(=O)N([C@@H](C)CO)C[C@@H](C)[C@@H](CN(C)C(=O)Nc2cccc4ccccc24)O3)cc1,-5,0
C[C@@H]1CCCCO[C@@H](CN(C)C(=O)Nc2cccc3ccccc23)[C@H](C)CN([C@@H](C)CO)C(=O)c2cc(NC(=O)C3CCCCC3)ccc2O1,-4,-83*
C[C@H](CO)N1C[C@H](C)[C@H](CN(C)Cc2ccc(C(=O)Nc3ccccc3N)cc2)Oc2ccc(NS(=O)(=O)c3cccs3)cc2C1=O,·,-85*
Cc1cccc(-c2ccc([C@@H]3[C@@H]4CN(C(=O)CN(C)C)C[C@H]3N4)cc2)c1,29,-85*
C[C@@H]1CN([C@@H](C)CO)C(=O)c2cccc(NC(=O)CCCCCC(=O)Nc3ccccc3N)c2O[C@@H]1CN(C)Cc1ccc(C(F)(F)F)cc1,·,-92*
Cc1noc(C)c1NC(=O)N(C)C[C@@H]1Oc2ccc(NC(=O)C3CC3)cc2C(=O)N([C@@H](C)CO)C[C@H]1C,-1,11
COc1ccccc1NC(=O)N1C[C@H]2[C@@H](c3ccccc31)[C@H](CO)N2Cc1ccccc1F,0,-3
CCC(=O)N1CCC2(CC1)CN(C(=O)Nc1ccccc1F)[C@H](CO)c1[nH]c3cc(OC)ccc3c12,·,37
CC(C)CC#Cc1cnc2c(c1)C(=O)N([C@@H](C)CO)C[C@@H](C)[C@H](CN(C)C(=O)c1ccc(F)cc1)O2,-1,-8
C/C=C/c1ccc2c(c1)[C@H]1[C@H](CCN1S(=O)(=O)c1ccccc1C)[C@@H](CO)N2,-3,-87*
COc1ccc(-c2ccc3c(c2)O[C@@H](CN(C)C(=O)Nc2ccccc2F)[C@H](C)CN([C@@H](C)CO)S3(=O)=O)cc1,-11,-77
COc1ccc2c3c([nH]c2c1)[C@H](CO)N(C(=O)c1ccc(F)cc1)CC31CN(C(=O)NC(C)C)C1,-2,-12
C[C@@H]1CCCCO[C@H](CN(C)C(=O)c2ccccc2)[C@@H](C)CN([C@@H](C)CO)C(=O)c2cc(NC(=O)Nc3ccc4c(c3)OCO4)ccc2O1,4,-81*
C[C@H]1CN([C@@H](C)CO)C(=O)c2cc(C#CC(C)(C)O)cnc2O[C@@H]1CN(C)Cc1cccc(F)c1,·,-21
C[C@H]1CCCCO[C@H](CN(C)Cc2ccc3c(c2)OCO3)[C@@H](C)CN([C@@H](C)CO)C(=O)c2cc(NC(=O)Nc3ccc(C(F)(F)F)cc3)ccc2O1,-67,-29
SMILES,C diff HTS,Pf Dd2 inh
OC[C@H]1[C@H](c2ccccc2)C2(CN(Cc3ccccc3F)C2)N1Cc1ccccc1F,22,-93*
Cc1ccc(-c2ccc3c(c2)O[C@H](CN(C)Cc2ccncc2)[C@H](C)CN([C@H](C)CO)S3(=O)=O)cc1,-5,-15
COCC(=O)N(C)C[C@@H]1Oc2ncc(C3=CCCC3)cc2C(=O)N([C@@H](C)CO)C[C@H]1C,2,8
CN(C)Cc1cn(CC[C@@H]2CC[C@H](NS(=O)(=O)c3ccc(-c4ccccc4)cc3)[C@@H](CO)O2)nn1,·,9
C[C@@H]1CN([C@H](C)CO)C(=O)c2cc(-c3ccc(F)cc3)cnc2O[C@H]1CN(C)C(=O)Nc1ccc(F)cc1,-8,-8
COc1ccccc1S(=O)(=O)N(C)C[C@H]1OCc2cn(nn2)CCCC(=O)N([C@H](C)CO)C[C@H]1C,·,-7
COc1ccccc1CN1C[C@@H](C)[C@H](OC)CN(C)C(=O)c2ccc(NC(C)=O)cc2OC[C@H]1C,·,3
COc1ccc(NC(=O)N(C)C[C@@H]2OCCCC[C@@H](C)Oc3ccc(NC(=O)Nc4ccc(C(F)(F)F)cc4)cc3C(=O)N([C@H](C)CO)C[C@H]2C)cc1,4,15
O=C(CCN1CCCCC1)N[C@@H]1CC[C@@H](CCNS(=O)(=O)c2ccc(Cl)cc2)O[C@H]1CO,1,-14
CN(C)C(=O)C[C@H]1CC[C@@H]2[C@H](COC[C@H](O)CN2CC2CCCC2)O1,2,-15
Cc1noc(C)c1S(=O)(=O)Nc1ccc2c(c1)C(=O)N([C@H](C)CO)C[C@H](C)[C@H](CN(C)Cc1ccc(C(=O)Nc3ccccc3N)cc1)OCCCC[C@@H](C)O2,0,-86*
C[C@H](CO)N1C[C@H](C)[C@H](CN(C)Cc2ccc3c(c2)OCO3)Oc2ccc(NC(=O)Nc3ccc4c(c3)OCO4)cc2CC1=O,-15,33
CO[C@@H]1CN(C)C(=O)c2ccc(NC(=O)c3nc4ccccc4s3)cc2OC[C@@H](C)N(Cc2ccccc2)C[C@H]1C,·,-96*
CCCNC(=O)C[C@H]1CC[C@H]2[C@@H](COc3ccc(NC(=O)c4ccc(OC)cc4)cc3C(=O)N2C)O1,0,0
C[C@H]1CCCCO[C@@H](CN(C)C(=O)C2CCCCC2)[C@@H](C)CN([C@@H](C)CO)C(=O)c2cc(NC(=O)Nc3ccccc3)ccc2O1,-16,-88*
C[C@@H]1CN([C@H](C)CO)C(=O)c2cc(NS(=O)(=O)c3ccc(F)cc3)ccc2O[C@H]1CN(C)C(=O)Nc1ccc(C(F)(F)F)cc1,7,-9
C[C@@H]1CCCCO[C@H](CN(C)S(=O)(=O)c2ccc(Cl)cc2)[C@@H](C)CN([C@@H](C)CO)C(=O)c2cc(NC(=O)CCC(F)(F)F)ccc2O1,19,-75
O=C(C[C@@H]1CC[C@@H]2[C@H](COC[C@@H](O)CN2C(=O)Nc2cc(Cl)cc(Cl)c2)O1)N1CCOCC1,63,·
C[C@@H]1CN([C@H](C)CO)C(=O)c2cc(NC(=O)Cc3ccccc3)ccc2O[C@@H](C)CCCCO[C@@H]1CN(C)S(=O)(=O)c1ccc(Cl)cc1,-1,-84*
